Dicer processing: human Dicer pre-microRNA cleavage inhibition; Q9UPY3; cat-ELCCA pre-miR-21 Dicer processing, chemiluminescence; stronger effect = higher value; z-score at 25 µM; 6% of 47,000 active; AID 1347074; in the data active = z-score above about 3, passing the limit was not always enough;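 note: higher signal means more uncleaved substrate so more Dicer inhibition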
Target sequence (Q9UPY3 whole entry, looked up): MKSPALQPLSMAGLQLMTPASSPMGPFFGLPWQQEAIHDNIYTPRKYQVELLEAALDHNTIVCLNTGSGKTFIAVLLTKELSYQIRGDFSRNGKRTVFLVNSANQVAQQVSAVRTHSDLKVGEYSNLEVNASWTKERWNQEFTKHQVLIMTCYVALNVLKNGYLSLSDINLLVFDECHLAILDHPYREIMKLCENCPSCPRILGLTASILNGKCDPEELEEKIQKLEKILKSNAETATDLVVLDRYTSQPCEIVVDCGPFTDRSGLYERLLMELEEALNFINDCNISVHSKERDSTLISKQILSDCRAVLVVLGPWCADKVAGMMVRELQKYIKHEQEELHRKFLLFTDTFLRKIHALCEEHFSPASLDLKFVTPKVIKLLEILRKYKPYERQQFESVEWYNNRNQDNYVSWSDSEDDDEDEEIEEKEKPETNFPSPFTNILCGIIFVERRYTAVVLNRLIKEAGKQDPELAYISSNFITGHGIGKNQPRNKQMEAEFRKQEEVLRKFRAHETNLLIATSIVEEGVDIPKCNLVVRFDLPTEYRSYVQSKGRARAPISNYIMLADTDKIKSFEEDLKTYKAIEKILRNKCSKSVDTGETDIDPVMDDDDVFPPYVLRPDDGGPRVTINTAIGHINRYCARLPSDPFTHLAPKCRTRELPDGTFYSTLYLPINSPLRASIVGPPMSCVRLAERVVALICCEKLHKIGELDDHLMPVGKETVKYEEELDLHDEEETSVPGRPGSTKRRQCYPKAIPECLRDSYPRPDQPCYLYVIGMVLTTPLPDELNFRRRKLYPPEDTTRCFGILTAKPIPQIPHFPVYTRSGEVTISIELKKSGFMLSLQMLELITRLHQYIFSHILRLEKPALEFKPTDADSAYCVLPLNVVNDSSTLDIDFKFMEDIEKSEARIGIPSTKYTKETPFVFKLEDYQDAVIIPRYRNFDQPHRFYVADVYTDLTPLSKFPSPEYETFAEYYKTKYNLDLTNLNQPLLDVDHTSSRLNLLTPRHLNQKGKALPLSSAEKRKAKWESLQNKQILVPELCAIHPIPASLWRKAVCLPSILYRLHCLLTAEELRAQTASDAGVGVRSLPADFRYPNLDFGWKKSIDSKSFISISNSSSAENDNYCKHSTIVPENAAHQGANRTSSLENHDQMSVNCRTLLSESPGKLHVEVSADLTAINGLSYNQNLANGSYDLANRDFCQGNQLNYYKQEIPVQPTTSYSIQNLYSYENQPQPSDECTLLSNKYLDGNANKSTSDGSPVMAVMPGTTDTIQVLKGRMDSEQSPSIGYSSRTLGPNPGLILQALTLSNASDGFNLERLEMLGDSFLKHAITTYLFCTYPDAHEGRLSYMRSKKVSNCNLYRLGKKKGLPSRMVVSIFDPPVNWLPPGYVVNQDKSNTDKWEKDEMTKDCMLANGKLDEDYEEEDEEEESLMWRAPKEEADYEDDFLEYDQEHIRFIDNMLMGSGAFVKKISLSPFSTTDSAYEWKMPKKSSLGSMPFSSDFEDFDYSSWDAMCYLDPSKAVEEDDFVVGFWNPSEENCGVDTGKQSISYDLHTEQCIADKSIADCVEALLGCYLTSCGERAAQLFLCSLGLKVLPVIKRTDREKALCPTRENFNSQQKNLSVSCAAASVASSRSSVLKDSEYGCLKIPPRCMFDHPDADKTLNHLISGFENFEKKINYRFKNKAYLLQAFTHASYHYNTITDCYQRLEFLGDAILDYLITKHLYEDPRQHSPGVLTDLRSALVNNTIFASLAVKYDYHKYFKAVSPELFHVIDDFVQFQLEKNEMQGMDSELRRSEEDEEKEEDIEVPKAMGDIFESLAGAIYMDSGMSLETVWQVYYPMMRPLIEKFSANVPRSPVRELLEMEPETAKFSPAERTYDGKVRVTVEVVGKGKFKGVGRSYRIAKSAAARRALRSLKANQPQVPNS
Large screens that a line does not name were inactive. The entries come from a sample that favours hits as a whole.

CCOC(=O)c1c(NC(=S)N2CCCCC2)sc2c1CCN(C(=O)OCC)C2	none
O=C(NC1CCCC1)c1ccc(C2SCC(=O)N2CCc2ccccc2)cc1 (stereo not given)	none
O=C1C2CC3CC1(Br)CC(Br)(C2)C3=O	none
O=C(Nc1ccc(Cl)cc1Cl)c1cccnc1SCCS(=O)(=O)c1ccccc1	none
COc1cc(-c2cc(OC)c(C)cc2OC)c(OC)cc1C	none
Cc1cc(NS(=O)(=O)c2ccc(Cl)cc2)no1	none
Oc1ccccc1-c1ccnc2cc(-c3ccc(Cl)cc3)nn12	Dicer processing 3.3
Nc1n[nH]c(-c2ccccc2)c1-c1ccccc1	Dicer processing 3.5
O=C(CN1CCN(c2nc3cc(Cl)ccc3s2)CC1)c1ccc(-c2ccccn2)s1	none
COC(=O)C1=C(C)NC2=C(C(=O)CCC2)C1c1cc([N+](=O)[O-])c(C)s1 (stereo not given)	none
COC(=O)c1scc2c(Sc3nccn3C)cc(C(F)(F)F)nc12	none
CCOC(=O)CSc1nc(C2CC2)cc(-c2ccccc2)c1C#N	Dicer processing 3.7
Cc1cc(Br)cnc1N=CN(C)C	Dicer processing 3
O=C(CSc1nnc(-c2ccc(C(F)(F)F)cn2)s1)Nc1ccccc1Cl	none
COc1cc(C2C3=C(Nc4c2c(=O)n(C)c(=O)n4C)c2ccccc2C3=O)ccc1OC(C)=O (stereo not given)	none
Cc1cc2oc(-c3ccccc3C(=O)O)cc(=O)c2cc1Cl	none
CCOC(=O)/C(C)=N/Nc1ccc(C)cc1	none
N#CCc1c(Cl)sc2ccc(Cl)cc12	none
O=C1SC(Nc2cccc(F)c2)C(=O)N1c1ccccc1 (stereo not given)	Dicer processing 7.3
O=c1oc(-c2ccc(Br)cc2)nc2ccccc12	Dicer processing 3
O=c1nc(SCc2ccccc2Cl)nc(-c2ccc(Cl)cc2)[nH]1	none
CC1(C)Cc2c(c(-c3ccco3)nc3sc4c(N5CCCCC5)ncnc4c23)CO1	none
CC1=C(C#N)C(c2ccc(F)cc2)C2=C(CC(c3ccccc3)CC2=O)N1 (stereo not given)	none
CCOC(=O)c1nnn2c1nc(N/N=C/c1ccc3c(c1)OCO3)c1ccccc12	none
CC(=O)Oc1c(I)c(=O)n(C)c2ccccc12	none
CC12CN3CC(C)(CN(C1)C3c1cc(Br)ccc1O)C2 (stereo not given)	none
N/C(Cc1csc2ccccc12)=N\O	none
COc1cc(C2C(C(=O)OCC3CCCO3)=C(C)NC3=C2C(=O)CCC3)cc(Cl)c1O (stereo not given)	none
Cc1ccc2c(c1)-c1cc(C)nn1C(c1cccs1)N2 (stereo not given)	none
Cc1cc(OC(C)C(=O)N(Cc2cccs2)C2CCS(=O)(=O)C2)cc(C)c1Cl (stereo not given)	none
O=C(COc1ccc(Cl)cc1)Nc1c[nH]c(=O)[nH]c1=O	Dicer processing 4.1
CN[C@H]1[C@@H](O)[C@H](O[C@H]2[C@@H](O)[C@@H](OC3OC(CN)=CCC3N)[C@H](N)C[C@@H]2N)OC[C@@]1(C)O (stereo not given in full)	none
OCCn1c(-c2ccccc2)cn2c3ccccc3nc12	none
O=C(Nc1cccc(Oc2c(F)c(F)c(F)c(F)c2F)c1)c1ccccc1	none
CCOC(=O)c1c(NC(=O)CCC(=O)O)sc(C)c1C	none
CC(C)n1c(NCCO)nc2ccccc21	none
O=C1CC2(CCCCC2)CC(=O)N1c1cccnc1	none
COc1ccc(OCc2nc(CSc3cc(C)c(Cl)cc3C)cs2)cc1	none
Cc1ccc(Cl)c(Nc2ccccc2C(=O)O)c1Cl	none
CC(=O)c1sc2sc(Br)c(C)c2c1C	none
CCOC(=O)c1nn(-c2ccc(C(F)(F)F)cc2)cc(Sc2nnc(C(F)(F)F)n2C)c1=O	none
O=S(=O)(c1ccc(Cl)cc1)N1CCSCC1	none
Cc1ccnc(NC(c2cc(C)ccc2O)c2ccc3cccnc3c2O)c1 (stereo not given)	Dicer processing 10.6
COc1ccc(N2C(=O)C3C4C=CC(CC4)C3C2=O)cc1 (stereo not given)	none
COc1cccc2c(=O)c3ccccc3oc12	none
COc1ccc(/C=C/c2nc(-c3ccccc3O)n(S(=O)(=O)N(C)C)n2)cc1OC	none
O=C(O)c1[nH]c2ccc([N+](=O)[O-])cc2c1-c1ccccc1	none
CC(C)c1ccc(-n2ncc3ccccc3c2=O)cc1	none
O=C(Cn1c(NCCO)nc2ccccc21)c1ccc(Cl)cc1	none
Cc1coc(C)c1C(=O)CC1(O)C(=O)N(CCc2ccccc2)c2ccc(Br)cc21 (stereo not given)	none
O=c1nc(-c2ccccc2)c2ccccc2[nH]1	none
COc1ccc2c(c1)CCC1C2=NN(C)C1c1ccc(C(C)C)cc1 (stereo not given)	none
Cc1ccc2nc(Cc3nc4ccc(C)cc4[nH]3)[nH]c2c1	none
Cc1ccc(-c2csc(-c3ccc(-c4csnn4)cc3)n2)c(C)c1	none
Cc1ccc(C)c(C(=O)CC2(O)C(=O)Nc3ccccc32)c1 (stereo not given)	none
OC1CCN(C(=S)NC2CCCCCCC2)CC1	none
Cc1cc(N=CN(C)C)c2ccccc2n1	none
Cc1c2c(n3c(nc4ccccc43)c1C#N)SCC2	none
CCOC(=O)C(NC(=O)c1cccc(Cl)c1)(Nc1ccc(F)cc1)C(F)(F)F (stereo not given)	none
COC(=O)c1sc(SC)c2c1CC(C)(C)C/C2=N\OC(=O)c1ccc(Cl)cc1	Dicer processing 3.3
O=C(CCc1ccc(O)cc1)c1c(O)cc(O)cc1O	Dicer processing 3.6
O=[N+]([O-])c1cnc(Sc2nnc(SCc3cccc(C(F)(F)F)c3)s2)s1	none
CCOC(=O)c1cnc2n(c1=O)CCS2	Dicer processing 3.2
Cc1ccc(C(=O)Oc2ccc3oc(=O)sc3c2)cc1	Dicer processing 5.1
O=C(O)CSc1n[nH]c(-c2ccncc2)n1	none
COc1ccc(Cc2nnc(Nc3ccc(C)cc3)o2)cc1OC	none
O=C(Cn1nnc(-c2ccccc2C(F)(F)F)n1)NNS(=O)(=O)c1cccc(Cl)c1	none
C=CCn1c(N)c(C(=O)N/N=C/c2ccc(Cl)cc2Cl)sc1=S	none
C=CCOC(=O)Oc1ccc2c(=O)c(Oc3cc(C)cc(C)c3)coc2c1	Dicer processing 3.01
O=C(Nc1ccccc1)c1cc2sccc2s1	none
CN1C(=O)C(O)(CC(=O)c2ccc3c(c2)CCCC3)c2ccccc21 (stereo not given)	Dicer processing 3.3
CCCSc1cc(C(F)(F)F)c(C(=O)Nc2ccc(Cl)cc2)cn1	none
COc1cccc(C(O)c2nccn2C)c1OC (stereo not given)	none
Cc1ccc(C2c3c(oc4ccccc4c3=O)C(=O)N2c2ccccn2)cc1 (stereo not given)	none
CCOc1cc(N2CCOCC2)c(OCC)cc1NS(=O)(=O)CC	none
COc1cc(/C=N/N)cc(OC)c1OC	none
O=C1CC(c2ccccc2Cl)c2cc3c(cc2N1)OCO3 (stereo not given)	none
Cc1ccc(C(=O)CSc2nnc(-c3ccc4ccccc4c3)n2C)cc1	none
Cc1cc(C2(c3ccc(N)c(C)c3)CCCCC2)ccc1N	Dicer processing 3.1
COc1cccc(C2CC(c3ccc(OCc4ccccc4)cc3)n3ncnc3N2)c1 (stereo not given)	none
COc1ccc(C2CC(=O)C3=C(C2)Nc2ccccc2NC3c2ccccc2)cc1 (stereo not given)	Dicer processing 3.5
Oc1ccccc1/C=N/NC(=S)NC1CC2CC1C1C=CCC21 (stereo not given)	Dicer processing 3.8
Cc1ccc2nc(Cc3ccc(N)cc3)[nH]c2c1	none
COc1cc(O)ccc1C1Nc2c(C)cccc2-c2cc(C)nn21 (stereo not given)	Dicer processing 3.8
CCN(CC)CCCNc1ncnc2ccccc12	none
CCCN1C(=O)C(O)(CC(=O)c2c(C)coc2C)c2ccccc21 (stereo not given)	none
Cc1c(NC(=O)OCc2ccccc2)c(=O)n(-c2ccccc2)n1C	none

Screening results (PubChem)
